Experimental data: the supplement of paper PMC6555819

Legend:
Test in all cases: PBM binding z-score (relative to random genomic background probes); higher = stronger binding; sequences stand for … in GC…GCGATTGACAGCGTAGAATGAAGG
[1] = system: FXR:RXRa (NR concentration 270 nM, RXRa partner concentration 90 nM)
Outline: (§1)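 Custom Agilent 4×180K protein-binding microarrays carried double-stranded probes. Their 34-nt variable regions held direct-repeat seeds, single-nucleotide variants, half-site ablations and random human genomic background sequences. Arrays were incubated 1 h with ligand-free nuclear receptor dimers in PBS pH 7.4, 2% milk, 0.02% Triton X-100, 1 mM DTT, 0.2 mg/mL BSA and 0.4 mg/ml salmon testes DNA. Antibodies against each partner (one per run) detected binding, and scanned fluorescence was regression-normalized. Binding z-scores use random background probes as reference.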

[2] = system: LXRa:RXRa (NR concentration 270 nM, RXRa partner concentration 90 nM)
Outline: as §1

[3] = system: LXRa homodimer (NR concentration 270 nM)
Outline: as §1

[4] = system: LXRb:RXRa (NR concentration 270 nM, RXRa partner concentration 90 nM)
Outline: as §1

[5] = system: LXRb homodimer (NR concentration 270 nM)
Outline: as §1

[6] = system: PPARa:RXRa (NR concentration 270 nM, RXRa partner concentration 90 nM)
Outline: as §1

[7] = system: PPARg:RXRa (NR concentration 180 nM, RXRa partner concentration 90 nM)
Outline: as §1

[8] = system: PPARg:RXRa 270nM:90nM, anti-RXR (NR concentration 270 nM, RXRa partner concentration 90 nM)
Outline: as §1

[9] = system: PPARg:RXRa 30nM:10nM, anti-RXR (NR concentration 30 nM, RXRa partner concentration 10 nM)
Outline: as §1

[10] = system: PPARg:RXRa 90nM:30nM, anti-RXR (NR concentration 90 nM, RXRa partner concentration 30 nM)
Outline: as §1

Row | Sequence | PBM binding z-score [1] | PBM binding z-score [2] | PBM binding z-score [3] | PBM binding z-score [4] | PBM binding z-score [5] | PBM binding z-score [6] | PBM binding z-score [7] | PBM binding z-score [8] | PBM binding z-score [9] | PBM binding z-score [10]
1 | TCTTGTAGATCAAGGAGGTTAAGAAAGCCTGAGT | 0.502 | 0.513 | -0.308 | 0.459 | -0.443 | 1.27 | -0.429 | 1.44 | 2.7 | 1.77
2 | ACTCGGAGGACAAAGGTCATAGCTACGCCAGTGA | 6.1 | 5.52 | 4.19 | 4.73 | 0.856 | 6.18 | 8.47 | 7.15 | 6.46 | 8.09
3 | TCATATAGGTAAAGGTGAAAGCCGAACGATATGA | 0.132 | 1.05 | -0.406 | 1.09 | -0.488 | 3.13 | 3.82 | 4.43 | 4.34 | 4.51
4 | TCTTGTAGATCAAAGGGTAAGAAAGCCGAAGCCT | 0.566 | 0.4 | -0.283 | 0.288 | -0.418 | 2.51 | 4.4 | 5.99 | 5.35 | 6.1
5 | TCATATAGGAAAATGCTAGGTGAAAGTCCGATCT | 1.09 | 0.845 | 0.237 | 0.489 | -0.0669 | 0.728 | 0.487 | 2.3 | 4.01 | 3.28
6 | CCTACTGGGCCAAAGTCATTGATCAGTCAAAGCA | -0.681 | -0.266 | -0.412 | -0.243 | -1.2 | 0.687 | 1.42 | 2.53 | 0.485 | 1.74
7 | CCTTACGGGTCACGAGTTTATAGCACGACGAGCG | 6.13 | 3.82 | 0.393 | 3.41 | 0.252 | 5.25 | 5.99 | 5.87 | 2.81 | 4.64
8 | AGAACGAGGGTAATGAGTTGATAGCACGGGTGGC | -0.398 | -0.272 | -0.536 | -0.672 | -0.615 | 0.387 | 1.08 | 0.119 | 0.202 | 0.182
9 | TCTTGTAGATCAATAGAGGTTAAGAAGGTGCGCT | 0.831 | 2.82 | 0.464 | 1.44 | -0.193 | 2 | 0.18 | 1.52 | 2.75 | 1.95
10 | CTCGAAAGGTCTGTTGAGGTGAGTATACGGATAA | 0.57 | -0.177 | -0.581 | -0.275 | -0.339 | 0.697 | -0.00878 | 0.182 | -0.0313 | 0.242
11 | TCTCGGTGGACACGAAGGTCAGAGCTTTCCAGAG | 0.952 | 0.962 | 0.157 | 1.36 | -0.833 | 2.04 | 0.78 | 2.38 | 2.3 | 2.3
12 | CCTACTTGGCCAAGGTCATTGATCAGTCAAAGCA | 3.65 | 4.26 | 1.93 | 3.87 | 1.21 | 4 | 1.27 | 2.15 | 0.389 | 1.41
13 | CAAACTAGGTCATCCAGGACAGTGAATACATTGA | 4.46 | 3.23 | 1.22 | 2.51 | 0.932 | 5.12 | 8.08 | 6.82 | 4.42 | 6.36
14 | TCTTGTAGATCAGCACGTTAAGAAAGCTGGCCAA | 0.121 | 0.0301 | -0.232 | -0.0159 | -0.411 | 0.18 | -0.291 | 0.766 | 2.47 | 1.43
15 | ATCGAAAGGTCCAGGTGAGTATAGAGAAAGGGAA | 0.612 | 0.816 | 0.0552 | 0.22 | 0.494 | 0.594 | 0.347 | 0.503 | 0.287 | 0.512
16 | CCTAGTTGGTCAGGAGATCACACACCGGATATGA | 0.118 | 0.263 | 0.478 | 0.0659 | 0.414 | 0.215 | 1.01 | 0.651 | 0.236 | 0.432
17 | CCTGCTAGGTCAATGGTCAGCGAAAGCAGCTCGC | 2.75 | 2.4 | -0.241 | 1.4 | 0.134 | 3.37 | 5.06 | 5.2 | 3.2 | 5.18
18 | CCGACTGGGGCATTAGGTTACCATAAGCCAGCCC | -0.253 | 0.617 | -0.377 | 0.144 | -1.38 | 1.12 | 2.09 | 2.4 | 0.389 | 1.44
19 | AGTCAAAGTTCAGGACGATGTAACGTAAAGCACG | 3.6 | 3.59 | 0.938 | 1.8 | 0.134 | 3.05 | 4.28 | 4.75 | 1.92 | 3.68
20 | ATATGTAGGTTAGCTGGGCTCATTCAGACTAGGC | -0.0917 | -0.146 | -0.339 | -0.294 | -0.171 | 1.98 | 2.71 | 2.34 | 0.752 | 1.5
21 | AGAATGAGGTTTCCAAAGATCAGGGAAACGCTTG | -0.506 | -0.535 | -0.424 | -0.463 | -0.489 | -0.139 | 0.377 | -0.265 | -0.17 | -0.215
22 | ACAGACAGGTGATGTAGGTAACTCAGGCTATCAT | -0.0766 | -0.183 | -0.0278 | -0.28 | -0.53 | 0.633 | 0.673 | -0.0404 | -0.31 | -0.171
23 | GCTATTAGTTGAAACGGCAACCGAATGATTCTCG | -0.263 | -0.34 | -0.23 | -0.237 | 0.111 | -0.33 | 0.341 | -0.00574 | 0.0955 | 0.0763
